About 1,900 (2.5%) of roughly 76,000 compounds were called active. Where a call stands in place of a potency, no number is given. Inconclusive results (about 5%) are left out. This is one part of a sample in which actives are shown more often than they occur. Calls come from the whole dose curve; as a rule, active = well fitted inhibition curve with a large enough effect; inconclusive = small, poorly fitted or top-dose-only effect; inactive = flat fitted curve, though single readings scatter.
Target: Luciferin 4-monooxygenase (Photinus pyralis) (UniProt P08659)
Experiment: Firefly luciferase inhibition profiling of diverse chemical library using quantitative high-throughput screening; note: nearly all actives have a fitted effect of over 65% in size
Details: purified P. pyralis luciferase, luminescence, biochemical; series mostly up to 115 µM
In short: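 Luminescence read by CCD imaging after purified firefly luciferase (10nM final) was added to substrate buffer holding 10uM D-luciferin and 10uM ATP, pH 7.5, pre-dosed with compound.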
Potency is the fitted concentration of half-maximal effect.

Luciferin 4-monooxygenase (Photinus pyralis), sequence (P08659 whole entry, looked up): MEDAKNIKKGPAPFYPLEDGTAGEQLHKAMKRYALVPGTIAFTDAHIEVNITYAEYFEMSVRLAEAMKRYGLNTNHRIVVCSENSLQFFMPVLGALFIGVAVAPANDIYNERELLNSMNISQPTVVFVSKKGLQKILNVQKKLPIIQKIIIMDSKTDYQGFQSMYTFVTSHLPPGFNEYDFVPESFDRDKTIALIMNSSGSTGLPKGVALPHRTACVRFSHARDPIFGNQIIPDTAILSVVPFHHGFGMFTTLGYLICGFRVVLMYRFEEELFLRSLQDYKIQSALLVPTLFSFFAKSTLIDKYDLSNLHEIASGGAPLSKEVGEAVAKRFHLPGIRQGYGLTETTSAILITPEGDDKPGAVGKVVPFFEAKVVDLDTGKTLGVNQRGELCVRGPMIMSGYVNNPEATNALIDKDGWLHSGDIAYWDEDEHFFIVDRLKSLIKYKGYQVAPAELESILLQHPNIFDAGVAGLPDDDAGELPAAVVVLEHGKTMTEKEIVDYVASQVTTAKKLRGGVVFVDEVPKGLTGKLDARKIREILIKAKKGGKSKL

Row | SMILES | Potency
1 | O=C(CC1CCCC1)N1CCOc2ccc(CN3CCc4ccccc4C3)cc2C1 | inactive
2 | COC(=O)c1ccccc1NC(=O)Cn1nc2n(c1=O)CCCCC2 | inactive
3 | CC1=C[C@@H](CN2CCOCC2)[C@H](C(C)C)C[C@H]1Cc1nnc(-c2ccc([N+](=O)[O-])cc2)o1 | inactive
4 | C=CCN(C)C(=O)[C@@H](C)C1CC[C@@]2(C)Cc3sc(Nc4c(Cl)cccc4Cl)nc3[C@@H](C)[C@@H]2[C@H]1O (some centres undefined) | inactive
5 | Cc1cn2nc(C(=O)NCc3ccc(F)cc3)cc2c(N2CCCC2)n1 | inactive
6 | Cn1cccc1C(=O)N1CCCC(c2nc(-c3ccccc3)no2)CCNC(=O)CC1 (centres undefined) | inactive
7 | COc1ccccc1-c1cn(C)c(=O)n2cc(COc3ccc(C(=O)O)cc3)nc12 | inactive
8 | N#Cc1cc2c(nc1N1CCN(C3CCCC3)C(CCO)C1)CCCC2 (centres undefined) | inactive
9 | CN1c2cc(C(=O)Nc3ccc(F)c(F)c3)ccc2C(=O)N2CCCCCC21 (centres undefined) | 5.62 µM (active)
10 | CN(CCc1cn[nH]c1)c1ccc(-c2nc(-c3ccccc3F)no2)cn1 | 0.631 µM (active)
11 | COc1ccc(C2Cn3cnc(C(=O)N4CCC(C(=O)NC5CCCC5)CC4)c3CO2)cc1 (centres undefined) | inactive
12 | C[C@H]1CN(C(=O)Nc2ccc(F)cc2)C[C@@H]1c1nc(-c2ccccc2)no1 | inactive
13 | CC(C)CCN1CCC2(CC1)CC(=O)c1ccc(Cl)cc1O2 | 44.7 µM (active)
14 | COc1cccc(-c2nc3ccc(-c4ccc5c(c4)OCO5)cc3o2)c1OC | 1.12 µM (active)
15 | CNC(=O)[C@@H]1CN(C(=O)Cc2c[nH]c3ccccc23)C[C@H]1COC | inactive
16 | Cc1nccn1CC1(CNc2ccncn2)CC1 | inactive
17 | O=C(Nc1cccnc1)O[C@H]1COCCN(c2nc3ccccc3s2)C1 | inactive
18 | COc1ccccc1C1CCN(Cc2cn(-c3ccccc3)nn2)CC1 | inactive
19 | N#Cc1ccc(O[C@@H]2COCC[C@H]2NC(=O)CCCn2cccn2)cc1 | inactive
20 | COc1ccc(-c2cn3c(n2)CO[C@@H](CNCc2ccc(F)c(F)c2)C3)cc1 | 35.5 µM (active)
21 | COc1cc(Cl)ccc1C(=O)N1CCC[C@H]1c1nc(-c2ccccc2)no1 | inactive
22 | COc1cccc(-c2nc(N3CCOCC3)cc3c2CN(CC2CC2)C3=O)c1 | inactive
23 | CC(NC(=O)Cc1cccc(F)c1)C(=O)N1CCN(c2ccccn2)CC1 (centres undefined) | inactive
24 | COc1cccc(-c2ccc(F)c(C(N)=O)c2)c1OC | inactive
25 | Cc1noc(CC2CCOC3(CCN(C(=O)c4ccc(C#N)cc4)CC3)C2)n1 (centres undefined) | inactive

Row | SMILES | Potency
26 | Cc1ccc(C2Cn3nnc(C(=O)N4CCN(C(=O)COc5cccc(C)c5)CC4)c3CO2)cc1 (centres undefined) | inactive
27 | O=C(NCC1CN(Cc2ccccc2)CC12CN(c1ccccc1)C2)Nc1ccccc1 (centres undefined) | inactive
28 | CN(C)C[C@@H]1CN(C)C[C@H]1NC(=O)c1cc2ccccc2[nH]1 | 39.8 µM (active)
29 | Cc1cccc2c(C3CCN(S(=O)(=O)c4cc(Cl)cc(Cl)c4)CC3)c[nH]c12 | inactive
30 | CC[C@H]1CN(C(=O)c2ccc(F)cc2)CC[C@H]1CC(=O)Nc1ccccc1 | inactive
31 | O=C(Nc1cccc(F)c1)N1CCCC(CN2CCOCC2)CC1 (centres undefined) | inactive
32 | CC(C)CN1CCN(C(=O)c2cc3c(s2)CCN(C(=O)c2ccc(Cl)cc2)C3)CC1 | inactive
33 | COc1ccc(C2Cn3nnc(C(=O)N4CCN(C(=O)c5cccc(Cl)c5)CC4)c3CO2)cc1 (centres undefined) | inactive
34 | Cc1ccc(C(=O)N2CCN(C(=O)c3nnn4c3COC(c3ccccc3)C4)CC2)cc1 (centres undefined) | inactive
35 | Cc1ccc(C2Cn3nnc(C(=O)N4CCC(C(=O)Nc5ccc(Cl)cc5)CC4)c3CO2)cc1 (centres undefined) | 15.8 µM (active)
36 | Cc1noc(-c2cccc(OC3CN(C(=O)c4ccco4)C3)c2)n1 | inactive
37 | COc1ccc(CN2CCC3(COc4ccccc4C(=O)N3)C2)cc1 (centres undefined) | inactive
38 | Cn1cccc1C(=O)NC1CCN(c2cc(-c3ccccc3)[nH]n2)CC1 | inactive
39 | c1ccc(CN2CCNc3cc(NCc4cccnc4)ncc3C2)cc1 | inactive
40 | O=C(c1ccoc1)N1CCN(C(=O)c2nnn3c2COC(c2ccc(Cl)cc2)C3)CC1 (centres undefined) | inactive
41 | C[C@H]1CN(C(=O)Nc2cc(F)cc(F)c2)C[C@@H]1c1nc(-c2ccncc2)no1 | inactive
42 | Cc1cccc(-c2cccc(NC(=O)C3CCCN(C(=O)CC(F)(F)F)C3)c2)c1 (centres undefined) | 11.2 µM (active)
43 | COC(=O)c1cccc2nc([C@H]3CCN(Cc4ccccc4)C3)oc12 | inactive
44 | Cc1cc(C(=O)N2CC[C@H](NC(=O)c3cnccn3)C[C@H]2C(=O)N[C@H](Cc2ccccc2)C(N)=O)n(C)n1 | inactive
45 | CC(C)NC(=O)N1Cc2[nH]cnc2C[C@H]1c1nc(-c2ccc(Cl)cc2)no1 | inactive
46 | Cc1nn(CCC#N)c(C)c1[C@@H]1C=C[C@@H](NS(=O)(=O)c2ccccc2)C1 | inactive
47 | COc1ccc(-c2ncc3c(n2)OCCN(Cc2ccccc2)C3=O)cn1 | 15.8 µM (active)
48 | CN(Cc1ccccc1)C(=O)C[C@@H]1CCNC[C@@H]1Cc1cc(-c2ccc(C(C)(C)C)cc2)on1 | inactive
49 | CCC1(N2CCN(C(=O)c3ccc(N(C)C)cc3)CC2)CCN(S(C)(=O)=O)C1 (centres undefined) | inactive
50 | COCc1noc(-c2ccc(NCCN3CCNC3=O)nc2)n1 | inactive

Row | SMILES | Potency
51 | O=C(NC1CCN(c2cc(-c3ccc(F)cc3)[nH]n2)C1)c1ccc2c(c1)OCO2 (centres undefined) | inactive
52 | O=C(c1ccc2nc(-c3ccc(F)cc3)cn2c1)N1CCSCC1 | inactive
53 | CCC(C(=O)Nc1ccc2c(c1)CN(Cc1cc(F)cc(F)c1)C(=O)CO2)c1ccccc1 (centres undefined) | inactive
54 | CCOc1ccc(NC(=O)c2ccc3c(c2)N(C)C2CCCN2C3=O)cc1 (centres undefined) | 44.7 µM (active)
55 | Nc1nc(C2CC(NC(=O)CCc3nc4ccc(F)cc4[nH]3)C2)cc(=O)[nH]1 (centres undefined) | inactive
56 | COc1ccccc1-c1cc(-c2cn[nH]c2)c2cncn2c1 | inactive
57 | CC(C)Oc1ccc(CNC(=O)C2Cn3cccc3C(=O)N2Cc2cccnc2)cc1 (centres undefined) | inactive
58 | Cc1ccc(C(=O)N2CCC(CCC(=O)N3CCc4ccccc4C3)CC2)cc1 | 22.4 µM (active)
59 | COc1ccc(-c2ncc3c(n2)OCCN(CC2CC2)C3=O)cc1 | 1.26 µM (active)
60 | O=C(c1cc(-c2ccccc2)n[nH]1)N1CC2CC(C1)[C@H]1CCCC(=O)N1C2 (some centres undefined) | inactive
61 | CN(C)c1cccc(Nc2cc3c(cn2)NCCN(Cc2ccccc2)C3)c1 | inactive
62 | O=C(c1ccncc1)N1CCC(c2cc(-c3ccc(F)cc3)n[nH]2)CC1 | inactive
63 | CC(C)NC(=O)N1CCN2C(=O)N(Cc3ccc(F)cc3)C[C@H]2C1 | inactive
64 | O=C(c1ccc(F)cc1)N1CCC2(CC1)CCN(Cc1cccs1)c1ccccc1O2 | inactive
65 | O=C(NC1CCN(c2cc(-c3ccc(Cl)cc3)[nH]n2)C1)c1c[nH]c2ccccc12 (centres undefined) | inactive
66 | COc1ccc(C2Cn3nnc(C(=O)N4CCN(C(=O)c5ccc(C)cc5C)CC4)c3CO2)cc1 (centres undefined) | inactive
67 | O=C(NCc1ccnc2[nH]ccc12)c1ccccn1 | 28.2 µM (active)
68 | COc1ccccc1C(=O)NCc1ccnc2[nH]ccc12 | inactive
69 | Cc1nn(Cc2ccccc2)c(C)c1[C@@H]1C=C[C@@H](NC(=O)NC(C)C)C1 | inactive
70 | CN(c1ccccc1)c1cc(=O)c2ccnc(Nc3cccc([S+](C)(=O)[O-])c3)c2o1 | inactive
71 | COc1ccc(CCNC(=O)c2noc(-c3ccc(C)cc3)n2)cc1OC | inactive
72 | Cc1nn2c(c1-c1ccccc1C(C)C)N(C(=O)c1cccc(C#N)c1)CCC2 | inactive
73 | CC(C)CCN1CCC2(CC1)C(=O)NCN2Cc1ccc(Cl)cc1 | inactive
74 | CCOc1ccc(C(=O)N2CCCN(C(=O)C3CC3)c3ccccc32)cc1 | inactive
75 | CCOC(=O)c1ccc(NC(=O)N2Cc3[nH]cnc3C[C@H]2c2nc(-c3ccc(Cl)cc3)no2)cc1 | inactive

Row | SMILES | Potency
76 | O=C(CCCc1ccccc1)N1CCC2(CC1)CC(O)CCO2 (centres undefined) | 5.62 µM (active)
77 | COCCn1c(=O)n([C@H]2CCCN(C(=O)c3cc4ccccc4[nH]3)C2)c2ncccc21 | inactive
78 | Cc1cnc(CCNC(=O)c2ccco2)n1C1CCC1 | inactive
79 | COc1ccc(-c2noc(-c3cccn3CC(=O)Nc3ccccc3)n2)cc1F | inactive
80 | Cc1ccc(C(=O)Nc2ccc(C(O)[C@H]3COCC(=O)N3Cc3ccccc3F)cc2)cc1 (some centres undefined) | 28.2 µM (active)
81 | O=C(NC1CCCN(c2cc(-c3ccc(F)cc3)[nH]n2)C1)c1ccc(Br)cc1 (centres undefined) | inactive
82 | Fc1ccccc1CN1CCNc2cc(Nc3cccnc3)ncc2C1 | 50.1 µM (active)
83 | Cc1ccc(-c2nc(C(=O)N(C)Cc3ccccc3)no2)cc1 | 10 µM (active)
84 | COc1ccc(CC(=O)NC2CCCc3c2[nH]c2ccccc32)cc1 (centres undefined) | inactive
85 | O=C(c1ccccc1)N1CCCC(c2noc(COc3ccccc3)n2)C1 (centres undefined) | inactive
86 | c1c[nH]c(CNC[C@H]2Cn3ccnc3CO2)n1 | inactive
87 | COCCc1noc(-c2ccc(NC(C)c3ncccc3C)nc2)n1 (centres undefined) | 31.6 µM (active)
88 | COc1ccc(-c2cc(N3CCCC(NC(=O)c4ccsc4)C3)n[nH]2)cc1 (centres undefined) | 14.1 µM (active)
89 | Cc1ccc([S+](=O)([O-])N2CCn3c(nn(-c4ccncc4)c3=O)C2)cc1 | inactive
90 | COc1ccc(C2Cn3cnc(C(=O)N4CCC(C(=O)NCc5cccc(F)c5)CC4)c3CO2)cc1 (centres undefined) | inactive
91 | COc1cccc(C(=O)N2CCC(C(NC(=O)c3ccccc3C)C(=O)NCC(C)C)CC2)c1 (centres undefined) | inactive
92 | COc1ccc(C2Cn3cnc(C(=O)N4CCC(C(=O)Nc5cc(C)cc(C)c5)CC4)c3CO2)cc1 (centres undefined) | inactive
93 | Cc1ccc(C(=O)N2CC(N(Cc3cccnc3)CC(C)C)C2)s1 | inactive
94 | Cc1ocnc1C(=O)N1CCc2nc(N)nc(N3CC[C@H](O)C3)c2CC1 | inactive
95 | O=C1CN(Cc2ccc(-c3ccccc3)cc2)CCN1c1cc(Cl)ncn1 | inactive
96 | Oc1ccc(-c2ccc(-c3nc(CCc4ccccc4)no3)cn2)cc1 | inactive
97 | CC(=O)NC1(C)CCN(Cc2cccc(-c3ccc(C(=O)c4ccccc4)cc3)c2)C1 (centres undefined) | 39.8 µM (active)
98 | Cc1ccc(C(=O)N2CCCC(c3nc(-c4ccccc4)no3)CCNC(=O)CC2)cn1 (centres undefined) | 28.2 µM (active)
99 | Cc1c(-c2ccc(F)cc2)[nH]c2ccc(CNC(=O)c3ccc(CO)o3)cc12 | inactive
